In PubChem BioAssay (Tox21):
Several values for one entry are separate records, joined by “and”; a condition that tells them apart may be missing. Identical values can stand only once. Inconclusive results are not listed. Where a call stands in place of a potency, no number is given. Activity calls are given as the source filed them. Unless noted, calls come from the whole dose curve.

What was measured:
[1] = Nuclear factor erythroid 2-related factor 2/antioxidant responsive element (Nrf2/ARE) small molecule agonists: luciferase reporter gene qHTS assay in human keratinocytes (AID 1919969); note: nearly all actives have a fitted effect of over 35% in size; note: potency is the fitted concentration of half-maximal effect
[2] = molecular target: Gonadotropin-releasing hormone receptor (Homo sapiens) (UniProt P30968); test: Human gonadotropin-releasing hormone receptor (GnRHR) small molecule agonists, calcium flux assay in GnRHR-HEK293 cells (AID 1920063); note: nearly all actives have a fitted effect of over 35% in size; note: potency is the fitted concentration of half-maximal effect
Summary of the method: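 GnRHR-HEK293, 1500 cells/well, 18 h 37 C/5% CO2; Ca dye 1 h 37 C; cpd pinned (DMSO), agonist mode; kinetic FL 480/540, 3 min, 1 s reads; 15 conc, n=3.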

[3] = molecular target: KiSS-1 receptor (Homo sapiens) (UniProt Q969F8); test: Human kisspeptin (KISS1R) small molecule agonists, calcium flux assay in KISS1R-HEK293 cells (AID 1920064; active = well fitted activation curve with a large enough effect in the repeat runs)
Summary of the method: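 Stable human KISS1R HEK293 line; 18 h plating, 37 C/5% CO2; calcium dye 1 h 37 C; compound pin transfer; kinetic fluorescence Ex/Em 480/540, 3 min.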

[4] = G protein-coupled receptor (GPCR) small molecule agonists, calcium flux assay: HEK293 wild type cell line counter screen (AID 1920065)
Summary of the method: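 Kinetic fluorescence at Ex/Em 480/540, recorded every second over 3 min, served as the read-out after compound addition. Each compound was tested at 15 concentrations in triplicate on cells pre-loaded with calcium dye for 1 h.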

[5] = p53 small molecule agonists, cell-based qHTS assay with human liver microsomes: qHTS cell viability counter screen (AID 1963579); note: nearly all actives have a fitted effect of over 45% in size
Summary of the method: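 Metabolically activated exposure: compounds, human liver microsomes and NADPH (0.5 mg/mL final apiece) were added to p53RE-bla cells seeded 5 h earlier, left 16 h at 37 C, and then assessed for viability by CellTiter-Glo luminescence.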

[6] = p53 small molecule agonists, cell-based qHTS assay with rat liver microsomes: qHTS cell viability counter screen (AID 1963580); note: nearly all actives have a fitted effect of over 45% in size
Summary of the method: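 p53RE-bla HCT-116 cells (4,000/well) rested 5 h at 37 C, then given Tox21 compounds in DMSO with rat liver microsomes (0.5 mg/mL final) plus NADPH (0.5 mg/mL final) for 16 h at 37 C. Viability read by CellTiter-Glo luminescence after 30 min at room temperature.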

[7] = p53 small molecule agonists, cell-based qHTS assay: qHTS cell viability counter screen (AID 1963581); note: nearly all actives have a fitted effect of over 45% in size
Summary of the method: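 HCT-116 p53RE-bla cells, 4,000/well, plated 5 h before compound pin transfer; 16 h at 37 C; bla substrate 2 h RT; then CellTiter-Glo, 30 min RT, luminescence.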

[8] = molecular target: 5-hydroxytryptamine receptor 2A (Homo sapiens) (UniProt P28223); test: 5-hydroxytryptamine receptor 2A (HTR2A) small molecule antagonists, cell-based qHTS assay (AID 1963586); note: nearly all actives have a fitted effect of over 45% in size
Summary of the method: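 Antagonist-mode intracellular calcium assay: DOI (4 nM) added after 5 min compound pre-incubation at room temperature to dye-loaded HTR2A-CHO cells. Fluorescence followed for 3 min, sampled every second.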

[9] = molecular target: 5-hydroxytryptamine receptor 2A (Homo sapiens) (UniProt P28223); test: 5-hydroxytryptamine receptor 2A (HTR2A) small molecule agonists, cell-based qHTS assay (AID 1963587); note: nearly all actives have a fitted effect of over 30% in size; note: potency is the fitted concentration of half-maximal effect
Summary of the method: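 HTR2A-CHO cells, plated 18 h at 37 C/5% CO2, dye-loaded 1 h at 37 C; compounds in DMSO added by pin tool (agonist mode). Intracellular calcium flux read as kinetic fluorescence on FDSS over 2 min at 1 s intervals.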

[10] = molecular target: Muscarinic acetylcholine receptor M1 (Homo sapiens) (UniProt P11229); test: Cholinergic receptor muscarinic 1 (CHRM1) small molecule antagonists, cell-based qHTS assay (AID 1963588); note: nearly all actives have a fitted effect of over 40% in size
Summary of the method: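 CHRM1-CHO calcium-flux assay, antagonist mode. Cells were seeded 18 h, dye-loaded 1 h at 37 C and given compound for 5 min at RT, then acetylcholine was added at 50nM. FDSS fluorescence was read 3 min; 15 concentrations, three runs.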

[11] = molecular target: Muscarinic acetylcholine receptor M1 (Homo sapiens) (UniProt P11229); test: Cholinergic receptor muscarinic 1 (CHRM1) small molecule agonists, cell-based qHTS assay (AID 1963589); note: nearly all actives have a fitted effect of over 35% in size
Summary of the method: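 Human M1 in stable CHO line; 18 h plating, 1 h dye load 37 C; cpd added (agonist mode); Ca2+ fluorescence kinetic read, 1 s intervals; 15 conc, 3 runs.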

[12] = cAMP Responsive Elements (CRE) small molecule agonists, cell-based qHTS assay (AID 1963590); note: potency is the fitted concentration of half-maximal effect
Summary of the method: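 HEK 293T CRE-bla, 2,000 cells/well, 18 h preincubation 37 C/5% CO2; cpds (DMSO) pinned, 3 h; LiveBLAzer B/G FRET substrate, 2 h RT.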

[13] = molecular target: Beta-2 adrenergic receptor (Homo sapiens) (UniProt P07550); test: Adrenergic beta2 receptor (ADRB2) small molecule antagonists, cell-based qHTS assay (AID 1963592); note: series mostly up to about 92 µM; nearly all actives have a fitted effect of over 50% in size
Summary of the method: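 Cells (CHO, stable ADRB2 overexpression) incubated 18-20hr at 37C; compounds added from DMSO; agonist mix (1nM isoproterenol, 100uM IBMX, 25uM Ro-20-1724) added; 0.5hr RT; d2-cAMP and anti-cAMP-cryptate added; 1hr RT; 665/615 nm read.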

[14] = molecular target: D(2) dopamine receptor (Homo sapiens) (UniProt P14416); test: Dopamine D2 receptor (DRD2) small molecule agonists, cell-based qHTS assay (AID 1963594); note: nearly all actives have a fitted effect of over 35% in size
Summary of the method: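 HEK293 cells stably expressing DRD2 were cultured 24 h at 37 C, then given Ro20-1724 (0.1 mM final) and compounds for 10 min at room temperature. NKH477 (200nM) was then added for 30 min. cAMP was read by HTRF.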

[15] = molecular target: D(2) dopamine receptor (Homo sapiens) (UniProt P14416); test: Dopamine D2 receptor (DRD2) small molecule antagonists, cell-based qHTS assay (AID 1963595; active = well fitted inhibition curve with a large enough effect in the signal ratio in the repeat runs, with a control signal flat; the % refers to the signal ratio)
Summary of the method: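 Antagonism was scored as restored cAMP in HEK293-DRD2 cells. These cells were stimulated with 200 nM NKH477 and 12 nM quinpirole for 30 min at room temperature, in the presence of 0.1 mM Ro20-1724.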

[16] = cAMP Responsive Elements (CRE) small molecule antagonists, cell-based qHTS assay (AID 1963591; active = well fitted inhibition curve with a large enough effect in the signal ratio in the repeat runs, not every such curve was filed as active; the % refers to the signal ratio)
Summary of the method: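 Beta-lactamase reporter read by FRET substrate (LiveBLAzer B/G) after 2 h at room temperature. CRE-bla HEK293T cells had received compound plus 0.25 uM (final) NKH477 for 3 h at 37 °C.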

[17] = molecular target: Beta-2 adrenergic receptor (Homo sapiens) (UniProt P07550); test: Adrenergic beta2 receptor (ADRB2) small molecule agonists, cell-based qHTS assay (AID 1963593); note: potency is the fitted concentration of half-maximal effect;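 for activation: CHO cells stably overexpressing human ADRB2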
Summary of the method: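 CHO cells stably over-expressing ADRB2 were plated overnight at 37C, then dosed with compounds plus a stimulation mix containing 100uM IBMX and 25uM Ro-20-1724 for 0.5hr at room temperature. cAMP was measured by HTRF competition, 1hr.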

[18] = p53 small molecule agonists, cell-based qHTS assay (AID 1963582; active = well fitted activation curve with a large enough effect in the signal ratio in the repeat runs, not every such curve was filed as active; the % refers to the signal ratio)
Summary of the method: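 Reporter line: p53RE-bla. Pre-incubation 5 h, 37 C, 5% CO2; compound (DMSO, pin tool) 16 h, 37 C; B/G FRET substrate 2 h RT; fluorescence intensity read.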

[19] = p53 small molecule agonists, cell-based qHTS assay with rat liver microsomes (AID 1963578)
Summary of the method: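 Agonist mode in p53RE-bla reporter cells, with compounds co-incubated 16 h at 37 C alongside 0.5 mg/mL rat liver microsomes and 0.5 mg/mL NADPH (final), followed by a 2 h LiveBLAzer detection step.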

Gonadotropin-releasing hormone receptor (Homo sapiens), sequence (P30968 whole entry, looked up): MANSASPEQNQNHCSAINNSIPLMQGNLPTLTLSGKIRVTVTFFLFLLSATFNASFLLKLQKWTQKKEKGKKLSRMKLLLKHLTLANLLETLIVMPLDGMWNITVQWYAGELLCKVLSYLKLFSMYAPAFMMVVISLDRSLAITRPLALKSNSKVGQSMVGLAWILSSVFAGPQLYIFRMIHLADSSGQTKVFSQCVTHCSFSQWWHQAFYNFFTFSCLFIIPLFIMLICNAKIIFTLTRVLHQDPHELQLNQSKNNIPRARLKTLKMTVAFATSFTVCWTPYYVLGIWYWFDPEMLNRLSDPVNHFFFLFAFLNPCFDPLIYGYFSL
Beta-2 adrenergic receptor (Homo sapiens), sequence (P07550 whole entry, looked up): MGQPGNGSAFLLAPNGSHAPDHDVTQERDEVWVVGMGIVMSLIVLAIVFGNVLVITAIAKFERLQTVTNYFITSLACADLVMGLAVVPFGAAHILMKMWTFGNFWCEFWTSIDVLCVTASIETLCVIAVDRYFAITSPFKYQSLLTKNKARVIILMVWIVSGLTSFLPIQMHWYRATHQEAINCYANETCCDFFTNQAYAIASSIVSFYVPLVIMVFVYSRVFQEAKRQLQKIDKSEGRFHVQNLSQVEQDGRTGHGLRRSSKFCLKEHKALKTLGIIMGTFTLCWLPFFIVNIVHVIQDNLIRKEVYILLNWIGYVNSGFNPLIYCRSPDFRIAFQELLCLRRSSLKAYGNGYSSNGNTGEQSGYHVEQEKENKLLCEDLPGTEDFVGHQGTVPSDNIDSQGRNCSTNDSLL
Muscarinic acetylcholine receptor M1 (Homo sapiens), sequence (P11229 whole entry, looked up): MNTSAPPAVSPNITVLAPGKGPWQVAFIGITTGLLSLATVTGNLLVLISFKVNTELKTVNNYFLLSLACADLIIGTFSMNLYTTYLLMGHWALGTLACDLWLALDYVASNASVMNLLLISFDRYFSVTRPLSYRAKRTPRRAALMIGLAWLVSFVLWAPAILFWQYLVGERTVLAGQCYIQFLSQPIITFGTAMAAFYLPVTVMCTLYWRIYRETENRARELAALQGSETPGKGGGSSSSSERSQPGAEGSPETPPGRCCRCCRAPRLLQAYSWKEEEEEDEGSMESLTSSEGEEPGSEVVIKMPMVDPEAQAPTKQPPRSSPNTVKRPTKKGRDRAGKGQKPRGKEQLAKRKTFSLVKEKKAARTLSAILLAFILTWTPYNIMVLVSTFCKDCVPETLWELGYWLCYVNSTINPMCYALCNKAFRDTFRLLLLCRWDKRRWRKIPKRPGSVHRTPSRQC
D(2) dopamine receptor (Homo sapiens), sequence (P14416 whole entry, looked up): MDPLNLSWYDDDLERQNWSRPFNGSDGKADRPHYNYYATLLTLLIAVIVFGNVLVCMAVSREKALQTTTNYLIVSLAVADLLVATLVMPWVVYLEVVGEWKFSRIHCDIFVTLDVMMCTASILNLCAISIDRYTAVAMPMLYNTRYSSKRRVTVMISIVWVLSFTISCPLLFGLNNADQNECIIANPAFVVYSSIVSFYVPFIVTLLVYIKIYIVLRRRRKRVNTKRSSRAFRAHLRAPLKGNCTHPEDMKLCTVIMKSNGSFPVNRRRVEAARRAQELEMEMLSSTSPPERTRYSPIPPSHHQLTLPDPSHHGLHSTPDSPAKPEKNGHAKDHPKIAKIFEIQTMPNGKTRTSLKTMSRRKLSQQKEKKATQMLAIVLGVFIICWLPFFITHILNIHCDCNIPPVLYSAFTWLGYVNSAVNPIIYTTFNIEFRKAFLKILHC
KiSS-1 receptor (Homo sapiens), sequence (Q969F8 whole entry, looked up): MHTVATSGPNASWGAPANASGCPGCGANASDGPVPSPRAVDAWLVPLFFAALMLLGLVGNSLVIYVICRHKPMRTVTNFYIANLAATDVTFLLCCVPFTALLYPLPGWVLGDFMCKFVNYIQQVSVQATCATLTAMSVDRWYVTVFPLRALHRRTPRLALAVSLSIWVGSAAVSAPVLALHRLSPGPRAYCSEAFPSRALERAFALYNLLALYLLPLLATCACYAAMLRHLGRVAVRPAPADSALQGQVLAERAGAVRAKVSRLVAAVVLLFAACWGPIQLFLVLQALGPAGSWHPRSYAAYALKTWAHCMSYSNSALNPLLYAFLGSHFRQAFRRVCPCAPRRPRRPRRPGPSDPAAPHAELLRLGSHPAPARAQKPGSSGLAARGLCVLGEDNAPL
5-hydroxytryptamine receptor 2A (Homo sapiens), sequence (P28223 whole entry, looked up): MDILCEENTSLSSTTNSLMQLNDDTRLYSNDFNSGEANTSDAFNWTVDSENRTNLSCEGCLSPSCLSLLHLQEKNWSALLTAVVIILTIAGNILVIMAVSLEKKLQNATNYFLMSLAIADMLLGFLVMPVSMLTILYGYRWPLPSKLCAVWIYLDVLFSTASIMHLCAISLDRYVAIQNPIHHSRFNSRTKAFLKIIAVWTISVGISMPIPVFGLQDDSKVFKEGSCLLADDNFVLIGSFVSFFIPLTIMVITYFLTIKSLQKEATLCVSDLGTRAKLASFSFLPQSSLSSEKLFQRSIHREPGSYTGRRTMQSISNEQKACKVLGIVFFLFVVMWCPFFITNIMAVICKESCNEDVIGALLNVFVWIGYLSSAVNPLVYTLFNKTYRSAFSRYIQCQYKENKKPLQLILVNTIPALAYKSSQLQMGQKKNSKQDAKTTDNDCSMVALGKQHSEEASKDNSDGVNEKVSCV

| SMILES | Potency [1] | Potency [2] | Potency [3] | Potency [4] | Potency [5] | Potency [6] | Potency [7] | Potency [8] | Potency [9] | Potency [10] | Potency [11] | Potency [12] | Potency [13] | Potency [14] | Potency [15] | Potency [16] | Potency [17] | Potency [18] | Potency [19] |
| --- | --- | --- | --- | --- | --- | --- | --- | --- | --- | --- | --- | --- | --- | --- | --- | --- | --- | --- | --- |
| C=CCOC(=O)c1ccccc1N | 6.15 µM (active) | inactive | inactive | inactive | inactive | inactive | inactive | inactive | inactive | inactive | inactive | inactive | inactive | inactive | inactive | – | – | – | – |
| CNC(=O)CSP(=O)(OC)OC | inactive | inactive | inactive | inactive | inactive | inactive | – | inactive | inactive | inactive | inactive | – | inactive | – | inactive | inactive | inactive | – | – |
| CCOP(=S)(OCC)Oc1cc(Cl)c(Br)cc1Cl | 61.1 µM (active) | inactive | inactive | inactive | – | inactive | inactive | inactive | inactive | inactive | inactive | – | inactive | inactive | inactive | – | – | – | – |
| COP(=S)(Oc1cc(Cl)c(Br)cc1Cl)c1ccccc1 (stereo not drawn) | 48.6 µM (active) | inactive | inactive | inactive | inactive | – | inactive | inactive | inactive | inactive | inactive | – | inactive | – | – | inactive | inactive | – | – |
| COC(=O)/C=C(\C)OP(=O)(OC)OC | inactive | inactive | inactive | inactive | inactive | inactive | inactive | inactive | inactive | inactive | – | inactive | inactive | inactive | inactive | – | 17.2 µM (active) | inactive | – |
| CC(C)=CC1C(C(=O)OCc2coc(Cc3ccccc3)c2)C1(C)C (stereo not drawn) | 61.2 µM (active) and 61.1 µM (active) | inactive | inactive | inactive | inactive | inactive | inactive | inactive | inactive | inactive | inactive | inactive | inactive | inactive | inactive | inactive | – | – | – |
| S=C=NCc1ccccc1 | 27.6 µM (active) | inactive | inactive | inactive | – | inactive | inactive | inactive | inactive | inactive | inactive | inactive | inactive | inactive | inactive | inactive | – | inactive | inactive |
| Nc1ccc(Cl)cc1C(=O)c1ccccc1 | inactive | inactive | inactive | inactive | – | – | – | – | – | inactive | inactive | – | inactive | inactive | inactive | inactive | – | – | inactive |
| CCCSP(=O)(OCC)Oc1ccc(Br)cc1Cl (stereo not drawn) | inactive | inactive | inactive | inactive | inactive | inactive | inactive | inactive | – | inactive | inactive | inactive | inactive | inactive | – | inactive | – | – | – |
| CCOc1cc(C(C)(C)C)ccc1C1COC(c2c(F)cccc2F)=N1 (stereo not drawn) | inactive | inactive | inactive | inactive | inactive | inactive | inactive | inactive | inactive | inactive | inactive | – | inactive | – | inactive | – | – | – | – |
| CC(C)(O)c1cnn2c(-c3ccc(F)c(-c4c(F)cccc4C#N)c3)cnc2n1 | inactive | 38.9 µM (active) | inactive | inactive | inactive | inactive | inactive | – | 54.9 µM (active) | inactive | inactive | – | inactive | – | inactive | – | inactive | – | – |
| CCCCN(CCCC)C(=S)S | 68.6 µM (active) | inactive | inactive | inactive | inactive | inactive | inactive | inactive | inactive | inactive | inactive | inactive | inactive | inactive | inactive | – | – | – | – |
| NC(=O)C(Cl)(Cl)Cl | inactive | inactive | inactive | inactive | inactive | inactive | inactive | inactive | inactive | inactive | inactive | inactive | inactive | inactive | inactive | inactive | inactive | – | – |
| O=C(Nc1ccccc1)Nc1ccnc(Cl)c1 | inactive | inactive | inactive | inactive | inactive | inactive | – | – | inactive | inactive | inactive | – | inactive | inactive | inactive | – | inactive | – | inactive |
| COc1ccc(Cc2nccc3cc(OC)c(OC)cc23)cc1OC | inactive | inactive | inactive | inactive | inactive | inactive | – | – | – | – | – | 11.9 µM (active) | inactive | inactive | inactive | inactive | – | – | inactive |
| Nc1ccccc1C(=O)OC/C=C/c1ccccc1 | inactive | inactive | inactive | inactive | – | inactive | – | inactive | inactive | inactive | inactive | – | inactive | inactive | inactive | – | – | inactive | inactive |
| Clc1cc(Cl)c(Cl)c(Cl)c1 | inactive | inactive | inactive | inactive | inactive | inactive | inactive | inactive | inactive | inactive | inactive | inactive | inactive | inactive | inactive | inactive | – | – | – |
